According to publication PMC8384837, “Expanding the binding specificity for RNA recognition by a PUF domain”:

How the values were obtained:
Assay in all cases: yeast three-hybrid, YBZ-1, SC-Leu-His + 0.5 mM 3-AT, 4 days
Settings in all cases: tags: N-Gal4 AD-HA kept; label: inside an RPR1-promoter hybrid RNA with tandem MS2 sites; ssRNA
PUM1 PUF domain R1-TMR = PUM1 PUF domain R1-TMR (Homo sapiens, UniProt Q14671 828-1176, S863T;R864M;Q867R)
In short: (§1)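 Pumilio-1 PUF domain libraries, randomized at the three base-contacting residues of each repeat, were co-expressed with matching RNA elements from a centromeric plasmid in strain YBZ-1, which carries a LexA–MS2 coat fusion and a HIS3 reporter. Transformants grew for four days on SC-Leu (input) or on SC-Leu-His + 0.5 mM 3-AT (selection), and the repeat regions were PCR-amplified and Illumina-sequenced. The interaction score is the log change in variant frequency from input to selection. That logarithm is base 2, with a pseudocount of 1 where a variant was absent.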

PUM1 PUF domain R1-GCR = PUM1 PUF domain R1-GCR (Homo sapiens, UniProt Q14671 828-1176, S863G;R864C;Q867R)
In short: as §1

PUM1 PUF domain R8-RHI = PUM1 PUF domain R8-RHI (Homo sapiens, UniProt Q14671 828-1176, N1122R;Y1123H;Q1126I)
In short: as §1

PUM1 PUF domain R5-RGP = PUM1 PUF domain R5-RGP (Homo sapiens, UniProt Q14671 828-1176, C1007R;R1008G;Q1011P)
In short: as §1

PUM1 PUF domain R5-FKR = PUM1 PUF domain R5-FKR (Homo sapiens, UniProt Q14671 828-1176, C1007F;R1008K;Q1011R)
In short: as §1

PUM1 PUF domain R5-KND = PUM1 PUF domain R5-KND (Homo sapiens, UniProt Q14671 828-1176, C1007K;R1008N;Q1011D)
In short: as §1

PUM1 PUF domain R6-VYG = molecular target: T1, PUM1 PUF domain R6-VYG (Homo sapiens, UniProt Q14671 828-1176, N1043V;Q1047G)
T1 sequence: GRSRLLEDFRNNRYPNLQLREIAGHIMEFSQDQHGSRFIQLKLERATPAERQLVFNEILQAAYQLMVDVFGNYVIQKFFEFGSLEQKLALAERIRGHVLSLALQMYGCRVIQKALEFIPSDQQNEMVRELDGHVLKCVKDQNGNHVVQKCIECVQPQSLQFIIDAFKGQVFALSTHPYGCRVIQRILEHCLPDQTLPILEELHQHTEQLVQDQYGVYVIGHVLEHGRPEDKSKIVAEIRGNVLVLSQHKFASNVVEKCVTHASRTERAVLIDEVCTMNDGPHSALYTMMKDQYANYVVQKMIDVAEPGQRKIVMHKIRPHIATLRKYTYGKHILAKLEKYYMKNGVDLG
In short: as §1

PUM1 PUF domain R7-RSN = PUM1 PUF domain R7-RSN (Homo sapiens, UniProt Q14671 828-1176, S1079R;N1080S;E1083N)
In short: as §1

PUM1 PUF domain R3-SME = PUM1 PUF domain R3-SME (Homo sapiens, UniProt Q14671 828-1176, C935S;R936M;Q939E)
In short: as §1

Sequence: GGCUAGAACUAGUGGAUCCCCCGGCGCCCGGCGGCUCGAGCCCGGGUAAGUGUAAAUCGUCUGCAUGCCGCCGGGCGCCAUGCCUGCAGGUCGACUCUAGAAAACAUG
- binding signal (PUM1 PUF domain R1-TMR): 2.55 log2 enrichment (interaction score)
- binding signal (PUM1 PUF domain R1-GCR): 2.53 log2 enrichment (interaction score)

Sequence: GGCUAGAACUAGUGGAUCCCCCGGCGCCCGGCGGCUCGAGCCCGGGUAAGCGUAAAUAGUCUGCAUGCCGCCGGGCGCCAUGCCUGCAGGUCGACUCUAGAAAACAUG
- binding signal (PUM1 PUF domain R8-RHI): 5.37 log2 enrichment (interaction score)

Sequence: GGCUAGAACUAGUGGAUCCCCCGGCGCCCGGCGGCUCGAGCCCGGGUAAGUGUCAAUAGUCUGCAUGCCGCCGGGCGCCAUGCCUGCAGGUCGACUCUAGAAAACAUG
- binding signal (PUM1 PUF domain R5-RGP): 2.99 log2 enrichment (interaction score)
- binding signal (PUM1 PUF domain R5-FKR): 3.62 log2 enrichment (interaction score)
- binding signal (PUM1 PUF domain R5-KND): 3.62 log2 enrichment (interaction score)

Sequence: GGCUAGAACUAGUGGAUCCCCCGGCGCCCGGCGGCUCGAGCCCGGGUAAGUGUAAAUAGUCUGCAUGCCGCCGGGCGCCAUGCCUGCAGGUCGACUCUAGAAAACAUG
- binding signal (PUM1 PUF domain R6-VYG): 1.61 log2 enrichment (interaction score)

Sequence: GGCUAGAACUAGUGGAUCCCCCGGCGCCCGGCGGCUCGAGCCCGGGUAAGUGAAAAUAGUCUGCAUGCCGCCGGGCGCCAUGCCUGCAGGUCGACUCUAGAAAACAUG
- binding signal (PUM1 PUF domain R6-VYG): 5.61 log2 enrichment (interaction score)

Sequence: GGCUAGAACUAGUGGAUCCCCCGGCGCCCGGCGGCUCGAGCCCGGGUAAGUGUAAAUUGUCUGCAUGCCGCCGGGCGCCAUGCCUGCAGGUCGACUCUAGAAAACAUG
- binding signal (PUM1 PUF domain R1-GCR): 1.58 log2 enrichment (interaction score)

Sequence: GGCUAGAACUAGUGGAUCCCCCGGCGCCCGGCGGCUCGAGCCCGGGUAAGUGUUAAUAGUCUGCAUGCCGCCGGGCGCCAUGCCUGCAGGUCGACUCUAGAAAACAUG
- binding signal (PUM1 PUF domain R5-FKR): 2.17 log2 enrichment (interaction score)

Sequence: GGCUAGAACUAGUGGAUCCCCCGGCGCCCGGCGGCUCGAGCCCGGGUAAGUUUAAAUAGUCUGCAUGCCGCCGGGCGCCAUGCCUGCAGGUCGACUCUAGAAAACAUG
- binding signal (PUM1 PUF domain R7-RSN): 3.1 log2 enrichment (interaction score)

Sequence: GGCUAGAACUAGUGGAUCCCCCGGCGCCCGGCGGCUCGAGCCCGGGUAAGUCUAAAUAGUCUGCAUGCCGCCGGGCGCCAUGCCUGCAGGUCGACUCUAGAAAACAUG
- binding signal (PUM1 PUF domain R7-RSN): 1.34 log2 enrichment (interaction score)

Sequence: GGCUAGAACUAGUGGAUCCCCCGGCGCCCGGCGGCUCGAGCCCGGGUAAGUGUAAGUAGUCUGCAUGCCGCCGGGCGCCAUGCCUGCAGGUCGACUCUAGAAAACAUG
- binding signal (PUM1 PUF domain R3-SME): 3.43 log2 enrichment (interaction score)
